# From PubChem BioAssay (EPA / NIEHS)
# Results filed as inconclusive are left out. Active and inactive are the calls of the source. How the source made its calls: active means hit-call score of the fitted dose curve at least 0.9, where 1 is the maximum; inconclusive means response in the unintended direction; inactive means score below 0.9.
# Read-out: Cytochrome P450 2B6 (Homo sapiens) (UniProt P20813)
# Experiment: CLD_CYP2B6_48hr: CellzDirect (CLD) Gene Expression Assay for xenobiotic metabolism (CYP2B6) at 48 hours (AID 2283699);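 further: actives raise transcript level above DMSO so potency reflects induction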
# Procedure: CLD_48hr is a cell-based, multiplexed-readout assay that uses hepatocyte, a human liver primary cell, with measurements taken at 48 hours after chemical dosing in a 96-well plate.CLD_CYP2B6_48hr is one of 16 assay component(s) measured or calculated from the CLD_48hr assay. It is designed to make measurements of mRNA induction, a form of inducible reporter, as detected with chemiluminescence signals by Quantitative Nuclease Protection Assay (qNPA) technology.Data from the assay component CLD_CYP2B6_48hr was analyzed at the endpoint, CLD_CYP2B6_48hr, in the positive analysis fitting direction relative to DMSO as the negative control and baseline of activity. Using a type of inducible reporter, gain-of-signal activity can be used to understand changes in the reporter gene as they relate to the gene CYP2B6. Furthermore, this assay endpoint can be referred to as a primary readout. To generalize the intended target to other relatable targets, this assay endpoint is annotated to the cyp intended target family, where subfamily is xenobiotic metabolism.
# Human hepatocyte cultures were treated daily for two consecutive days with fresh dosing solutions containing appropriate concentrations of the 320 ToxCast chemicals (chemical identities were blinded to CellzDirect and other ToxCast collaborators), vehicle control (0.2% DMSO), and positive control inducers as summarized in Table 1. Due to the large number of treatment groups and chemicals examined, the ToxCast chemicals were divided into two groups (spanning two independent cultures of hepatocytes from separate donor preparations (Hu778: ToxCast plates 1 and 2; Hu776: ToxCast plates 3 and 4). Each preparation of human hepatocyte cultures was treated with respective vehicle control, medium only control, set of six positive controls/reference chemicals for the five hepatic receptor pathways, and a subset of eight of the ToxCast chemicals (indoxacarb, pyrithiobac-sodium, norflurazon, cyhalofop-butyl, methomyl, thiram, acetochlor, and propiconazole). These replicate data, coupled with internal replicates designed within the blinded ToxCast chemical library, provided additional data to evaluate interindividual differences between hepatocyte preparations and their potential impact on chemical profiles.Cell morphology and integrity were evaluated using phase-contrast microscopy as an indicator of hepatocyte cell health (Tyson & Green, 1987). Cultures for each treatment group (i.e., media, vehicle [0.2% DMSO], positive control inducers [multiple concentrations], and the ToxCast chemicals [multiple concentrations]) were observed and cell morphology was assessed relative to vehicle control cultures at each harvest time point (0, 6, 24, or 48 h). […] Images were evaluated at the conclusion of the study to assess changes in cell integrity and account for the effects of chemical exposure on uncharacteristic changes in concentration-dependent gene expression profiles. The results from these determinations of apparent cytotoxicity were annotated (yes/no) alongside the corresponding qNPA data for reference.At the conclusion of each treatment period, hepatocyte cultures (96-well) were washed with 1 volume of HBSS, lysed by addition of 25 ul ArrayPlate lysis buffer (HTG, Tucson, AZ), and 70 ul/well of Denaturation Oil, denatured by incubation at 95C for 10 min, and frozen at approximately -70C until analysis by nuclease protection assay (qNPA) (Roberts et al., 2007). For qNPA analysis, cell lysates were thawed at 50C for approximately 30 min, qNPA probes were added, and samples were incubated at 95C for 10 min to begin the detection process by denaturing the target RNA, dissociating the duplexes and secondary structure hybridization. At the conclusion of the hybridization period, S1 nuclease reagent was added to each sample to digest all nonprotected nucleotides at 50C for 60-90 min. […]
Structure (SMILES),outcome,AC50
CCC(C)(C)C(=O)OC1=C(c2ccc(Cl)cc2Cl)C(=O)OC12CCCCC2,inactive,–
CCOc1nc(NC)nc(NC(=O)NS(=O)(=O)c2ccccc2C(=O)OC)n1,inactive,–
CNC(=O)/C=C(\C)OP(=O)(OC)OC,inactive,–
O=S(=O)(O)C(F)(F)C(F)(F)C(F)(F)C(F)(F)C(F)(F)C(F)(F)C(F)(F)C(F)(F)F,inactive,–
CC(C)N(C(=O)COc1nnc(C(F)(F)F)s1)c1ccc(F)cc1,–,10900 nM (active)
CCC(C)(NC(=O)c1cc(Cl)c(C)c(Cl)c1)C(=O)CCl (stereo not given),–,0.403 nM (active)
O=C(NC(=O)c1c(F)cccc1F)Nc1ccc(OC(F)(F)C(F)OC(F)(F)F)c(Cl)c1 (stereo not given),inactive,–
COc1cc(OC)nc(NC(=O)NS(=O)(=O)c2cc(NC=O)ccc2C(=O)N(C)C)n1,inactive,–
CCCN(CCC)c1c([N+](=O)[O-])cc(C(F)(F)F)cc1[N+](=O)[O-],–,1370 nM (active)
CC1(C)C(C=C(Cl)Cl)C1C(=O)OC(C#N)c1ccc(F)c(Oc2ccccc2)c1 (stereo not given),–,7550 nM (active)
CC(C)OC(=O)Nc1cccc(Cl)c1,–,20000 nM (active)
CCCN(CCOc1c(Cl)cc(Cl)cc1Cl)C(=O)n1ccnc1,–,128 nM (active)
OCCOc1ccccc1,inactive,–
COP(=S)(OC)Oc1ccc(SC)c(C)c1,–,4480 nM (active)
CCC(C)Nc1c([N+](=O)[O-])cc(C(C)(C)C)cc1[N+](=O)[O-] (stereo not given),–,2440 nM (active)
Cc1[nH]c(=O)n(C(C)(C)C)c(=O)c1Cl,–,4850 nM (active)
O=C(Nc1ccccc1)Nc1cnns1,–,5630 nM (active)
Clc1ccccc1-c1nnc(-c2ccccc2Cl)nn1,–,3080 nM (active)
CNC(=O)Oc1ccccc1OC(C)C,–,1510 nM (active)
CC(C)(C)C(O)/C(=C\c1ccc(Cl)cc1Cl)n1cncn1 (stereo not given),–,983 nM (active)

Structure (SMILES),outcome,AC50
COC(=O)c1ccccc1CS(=O)(=O)NC(=O)Nc1nc(OC)cc(OC)n1,inactive,–
CCN(CC)C(=O)SCc1ccc(Cl)cc1,–,20000 nM (active)
COP(=S)(OC)Oc1ccc([N+](=O)[O-])cc1,–,7550 nM (active)
N#Cc1c(Cl)c(Cl)c(Cl)c(C#N)c1Cl,–,0.962 nM (active)
CCc1ccc(C(=O)NN(C(=O)c2cc(C)cc(C)c2)C(C)(C)C)cc1,–,2180 nM (active)
O=C(O)CCCOc1ccc(Cl)cc1Cl,inactive,–
CC(C)(C)C(O)C(Oc1ccc(Cl)cc1)n1cncn1 (stereo not given),–,3180 nM (active)
CCOCN(C(=O)CCl)c1c(C)cccc1CC,–,509 nM (active)
C[C@H]1[C@H](c2ccc(Cl)cc2)SC(=O)N1C(=O)NC1CCCCC1,–,1900 nM (active)
O=S1OCC2C(CO1)C1(Cl)C(Cl)=C(Cl)C2(Cl)C1(Cl)Cl (stereo not given),–,980 nM (active)
CCOC1Oc2ccc(OS(C)(=O)=O)cc2C1(C)C (stereo not given),–,1440 nM (active)
Cc1cc(C)nc(NC(=O)NS(=O)(=O)c2ccccc2C(=O)OC2COC2)n1,inactive,–
Oc1ccc(Cl)cc1Cc1ccccc1,inactive,–
O=[N+]([O-])c1c(Cl)c(Cl)c(Cl)c(Cl)c1Cl,–,1900 nM (active)
COP(=O)(OC)OC=C(Cl)Cl,inactive,–
ClC1C(Cl)C(Cl)C(Cl)C(Cl)C1Cl (stereo not given),–,44.1 nM (active)
COc1nn(CSP(=S)(OC)OC)c(=O)s1,–,655 nM (active)
C#CCN1C(=O)COc2cc(F)c(N3C(=O)C4=C(CCCC4)C3=O)cc21,–,652 nM (active)
O=[N+]([O-])/N=C1\NCCN1Cc1ccc(Cl)nc1,inactive,–
CCS(=O)(=O)c1cccnc1S(=O)(=O)NC(=O)Nc1nc(OC)cc(OC)n1,inactive,–
